# Source: PubChem BioAssay
# An excerpt weighted towards active compounds, which were near 8% of everything screened.
# HCV inhibitor = blocks hepatitis C virus | 340,000 tested, 3.4% active | Huh7.5.1 HCVcc-Cre infection, luciferase reporter, 44 h | Potency, µM (highest dose often 41.8 µM), for inactives: top-dose activity change, negative = inhibition, hits mostly inhibitors | AID 651820; active = well fitted inhibition curve with a large enough effect; inconclusive = small, poorly fitted or top-dose-only effect, or another doubt; inactive = no such curve, though single readings can be large or run the other way; also: potency is read from the fitted curve at half-maximal effect; % is scaled to controls: 0 for no effect and ±100 for the full control effect
#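 Compounds are dispensed onto cells plated 4 h earlier at 1,000 per well, with HCVcc-Cre virus (about 0.5 moi) added next. Following 44 h of culture, luminescent signal is measured for 15 sec after 15 min with substrate at room temperature.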
# LASV entry inh = Lassa virus entry inhibition; 300,000 tested, 1.2% active; Lassa virus pseudotype entry inhibition, cell reporter; Potency, µM (doses to about 37.9 µM), without a hit: at the top dose activity change, negative = inhibition, usual class: inhibitors; calls by dose curve; tested in HEK293 cells; also: potency is read from the fitted curve at half-maximal effect; % is scaled to controls: 0 for no effect and ±100 for the full control effect; nearly all actives have a fitted effect of over 50% in size
# FMDV antiviral = antivirals against foot and mouth disease virus; 410,000 tested, 1.2% active; AID 1159524; FMDV antiviral cell-based qHTS; Potency, µM (series often up to 57.9 µM), for inactives: top-dose activity change, negative = inhibition, most hits filed as inhibitors; calls by dose curve; tested in HEK293T cells; also: read-out not given here; potency is read from the fitted curve at half-maximal effect; % is scaled to controls: 0 for no effect and ±100 for the full control effect; nearly all actives have a fitted effect of over 45% in size
# HCMV antiviral = inhibitors of human cytomegalovirus; HFF cells, HCMV-luciferase reporter, 72 h; stronger effect = lower value; activity change, negative = inhibition, % at 57.5 µM; 410,000 tested, 4.5% active; AID 1259415; in the data active = activity change below about -60%; inconclusive = no clear call, values can overlap the other calls; inactive = above about -39%; also: % is scaled to controls: 0 for no effect and ±100 for the full control effect
#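 Human foreskin fibroblasts infected with luciferase-reporter HCMV at MOI 1 PFU/cell, compounds at two doses. Luciferase measured 72 h post infection; normalized to buffer-only basal and Salinomycin (10uM) controls.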
# Marburg entry inh = Marburg virus entry inhibition. Marburg virus pseudotyped entry inhibition, cell reporter. Potency, µM (series often up to 37.8 µM), for inactives: at the highest dose activity change, negative = inhibition, actives largely listed as inhibitors. 300,000 tested, 1.8% active. AID 540276; calls by dose curve; tested in HEK293 cells; also: potency is read from the fitted curve at half-maximal effect; % is scaled to controls: 0 for no effect and ±100 for the full control effect
# SARS PLP yeast = inhibitors of SARS-CoV papain-like protease in yeast; S. cerevisiae expressing SARS-CoV PLpro, growth rescue; AID 485353; 330,000 tested, 0.19% active; Potency, µM (titrated, usually from 32.9 µM), inactives show top-dose activity, positive = growth rescue, usual class: activators; calls by dose curve; also: potency is read from the fitted curve at half-maximal effect; 0% is about no effect; nearly all actives have a fitted effect of over 55% in size
# The depositor's hits bear a star; ? = inconclusive; / = not tested or not shown; ! = not confirmed by another sample; [ ] = remark or other dose.
SMILES,HCV inhibitor,LASV entry inh,FMDV antiviral,HCMV antiviral,Marburg entry inh,SARS PLP yeast
Oc1ccccc1C1CC(c2cccs2)=NC(c2ccc(Cl)cc2)N1 (stereo unspecified),?,/,-15%,-70*,/,-6%
Cc1cc(C)cc(NC(=O)CN2C(=O)c3ccccc3Sc3ccc(C(=O)N4CCCC4)cc32)c1,/,-17%[46.1 µM],-5%,17,/,/
O=C(COC(=O)c1ccc(Cl)cc1)NCC1CCCCC1,11%,7%,-5%,-20,-1%,-26%
O=c1c(-c2ccccc2)c(O)c2ccccc2n1-c1ccccc1,10%,11%,-5%,-64*,9%,1%
COC(=O)c1cc(C)nc2c1C(=O)C(=O)C=C2N1CCOCC1,2.5µM*,?,3.5µM*,-93*,?,11%
O=C(CCS(=O)(=O)c1ccccc1)N(CCCN1CCOCC1)c1nc2c(F)cccc2s1,?,?,40µM*,?,?,3%
CCNc1nc(NCC)nc(N/N=C/c2ccc([N+](=O)[O-])o2)n1,-28%,-17%,-19%,?,?,15%
Cc1ccc(C(=O)/C=C2\NCCNC2=O)cc1,6%,?,-8%,73,-29%,-5%
CCOC(=O)Nc1nnc(-c2ccccc2OC)s1,?,-2%,33%,?,18%,3%
ClCCN(CCCl)c1ccc(C2=NCCc3ccccc32)cc1,?,?,?,-74*,?,/
Cc1ccc(S(=O)(=O)NCc2ccc(C(=O)NCCN(Cc3ccccc3)C(C)C)cc2)cc1,?,-29%[46.1 µM],0%,?,11µM*,0%
CCN(CC)CCn1c2ccccc2c2nc3ccccc3nc21,?,/,-15%,-102*,/,/
O=C(NCc1ccco1)c1ccc(Cn2cc([N+](=O)[O-])cn2)o1,5%,1%,8%,20,6%,0%
COCCN1C(=O)NC(c2ccc(Br)cc2)C(C(C)=O)=C1C (stereo unspecified),/,/,/,/,63%[14.2 µM],/
CCc1nn(CC(=O)NCCc2ccc(Cl)cc2)c(=O)c2cccn12,3%,/,-3%,55,/,-2%
COc1ccc(NC(=O)COC(=O)c2cccc(S(=O)(=O)N(C)C)c2)cc1,0%,21%[46.1 µM],-14%,-2,?,0%
CCOC(=O)c1cc2c(=O)n3ccccc3nc2n(C)c1=NC(=O)c1c(-c2c(F)cccc2Cl)noc1C,?,1%,-20%,?,?,/
COP(=O)(OC)C(Nc1ccc(C)cc1)c1ccc([N+](=O)[O-])cc1 (stereo unspecified),12%,?,40%,139,26%,11%
CCOC(=O)CNC(=O)C1c2cc(OC)c(OC)cc2C(=O)N(C)C1c1ccccc1F (stereo unspecified),2%,0%,-11%,40,-1%,0%
CCCNC(=O)N(C)C[C@H]1Oc2ncc(Br)cc2C(=O)N([C@H](C)CO)C[C@H]1C,/,/,-3%,16,/,/
O=[N+]([O-])c1cc(-c2nc(-c3ccncc3)no2)ccc1Cl,4%,1%,-21%,-64*,23%,-34%
O=S(=O)(Nc1nc2ccccc2nc1Cl)c1ccc(Br)cc1,-8%,/,-26%,23,/,-5%
N#CCn1c(CCl)nc2ccccc2c1=O,4%,/,7.9µM*,-34,/,-3%
Oc1ccc(COc2cccc3ccccc23)c2cccnc12,/,/,/,/,/,-2%
CC(=O)C1=C(c2ccccc2)N(C(C)=O)n2c(C)nnc2S1,?,?,-20%,?,?,-3%
SMILES,HCV inhibitor,LASV entry inh,FMDV antiviral,HCMV antiviral,Marburg entry inh,SARS PLP yeast
Cc1cc(=O)oc2cc(NC(=O)c3cccc(Br)c3)ccc12,0%,?,32%,-74*,0%,?
CCOC(=O)c1c(C)c(C)n(Cc2cccc(OC)c2OC)c1C,?,2%,?,-85*,-29%,15%
O=C(C[n+]1cc(-c2ccccc2)n2c1CCC2)Nc1nc(-c2ccccc2)cs1,?,10%,-8%,27,20%,18%
COc1cc(SC)ccc1C(=O)Nc1ccc2c(c1)OCCO2,?,12µM*,-13%,37,?,-9%
O=[N+]([O-])c1cc(S(=O)(=O)N2CCCCCC2)ccc1Cl,11µM*,?,-27%,?,?,-2%
Cc1nc2ccc(NC(=O)Nc3ccnc4cccnc34)cc2o1,/,/,9%,/,/,/
CN(C)S(=O)(=O)c1ccc(C(=O)Nc2nc(-c3cccs3)cs2)cc1,10µM*,/,?,-81*,/,6%
COc1ccc2[nH]c(C)c(CCNC(=S)Nc3ccc(C)cc3)c2c1,?,/,40%,-68*,/,18%
Cc1ccccc1-c1nc(NCC2CC2)nc2ccsc12,/,/,-8%,-5,/,/
Cc1cc(C)c2c(c1)/C(=C/C(=O)c1ccc(Br)s1)C(=O)N2,11µM*,?,?,-103*,?,2%
C=CCc1c(C)nc2nc(SCC(=O)Nc3ccc(C)c(C)c3)nn2c1C,/,28%[46.1 µM],0%,-100*,/,/
Cc1cc(=O)c2ccccc2n1CC(=O)NCc1ccccc1,?,?,?,-71*,10µM*,0%
COc1ccccc1NS(=O)(=O)c1ccc(C)c(NC(=O)NC2CCCCC2)c1,?,?,-21%,1,?,14%
Cc1ccc(C(=O)Nc2ccc3nccnc3c2)cc1,3%,?,-18%,-10,?,-13%
Cc1[nH]c2ccccc2c1C(c1ccccn1)N1CCCC1 (stereo unspecified),-9%,-1%,-8%,-39,-15%[46.1 µM],-4%
CCCCN(Cc1cc2cc(OC)ccc2[nH]c1=O)S(=O)(=O)c1ccc(C)cc1,13µM*,/,?,-70*,/,1%
CCc1ccccc1Nc1nc(N)nc(COC(=O)c2cccn2C)n1,?,?,27%,-65*,8.2µM*,1%
COc1ccc(CC(=O)Nc2sccc2C#N)cc1S(=O)(=O)N1CCOCC1,-19%,?,-6%,14,-3%,2%
C/C(=N\NC(N)=S)C1C2C3CC4C5CC(C42)C1C53 (stereo unspecified),?,-10%[46.1 µM],-8%,-62*,?,-12%
Cc1ccc(CCN=c2c([N+](=O)[O-])nn(-c3ccccc3)n2O)cc1,-27%,-2%,-21%,62,2%[46.1 µM],-5%
CCc1ccccc1N(C1=NCCCS1)S(=O)(=O)c1ccc(C(C)(C)C)cc1,?,-25%,-13%,-16,?,-50%
